In all, about 340,000 compounds went through this assay and about 20 (0.006%) were called active. The call rests on the fitted dose curve; in most records, active means well fitted inhibition curve with a large enough effect; inconclusive means small, poorly fitted or top-dose-only effect; inactive means no such curve, though single readings can be large or run the other way. Shown is part of a subset that was picked to be rich in actives.
molecular target: Sphingomyelin phosphodiesterase (Homo sapiens) (UniProt P17405); assay: Inhibitors of Secretory Acid Sphingomyelinase (S-ASM): qHTS; conditions: placental ASM, HMU-PC fluorogenic substrate, 60 min; series mostly up to 57.5 µM; activity change, negative = inhibition: at the top concentration
Sequence (P17405 47-631 limits assumed): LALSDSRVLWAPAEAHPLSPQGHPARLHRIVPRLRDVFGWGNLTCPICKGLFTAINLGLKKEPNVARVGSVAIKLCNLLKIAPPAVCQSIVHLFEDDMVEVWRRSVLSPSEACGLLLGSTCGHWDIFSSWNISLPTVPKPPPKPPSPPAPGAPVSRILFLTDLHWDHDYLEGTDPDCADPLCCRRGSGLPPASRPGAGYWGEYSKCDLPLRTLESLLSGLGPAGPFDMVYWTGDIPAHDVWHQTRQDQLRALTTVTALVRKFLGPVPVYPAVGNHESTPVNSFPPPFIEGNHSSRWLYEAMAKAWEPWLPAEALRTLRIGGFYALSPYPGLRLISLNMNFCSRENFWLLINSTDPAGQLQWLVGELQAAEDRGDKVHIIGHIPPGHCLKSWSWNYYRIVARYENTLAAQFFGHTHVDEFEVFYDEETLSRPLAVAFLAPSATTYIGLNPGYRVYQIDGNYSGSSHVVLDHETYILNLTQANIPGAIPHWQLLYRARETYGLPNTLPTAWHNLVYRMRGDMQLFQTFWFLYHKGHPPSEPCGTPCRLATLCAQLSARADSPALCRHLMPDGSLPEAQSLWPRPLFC
From the text: Atherosclerosis is the underlying process for cardiovascular disease and thus is a major contributor to disease burden in the population. […] Thus, selective small molecule inhibitors of S-ASM should block LDL modification and reduce aortic LDL retention and may serve as new agents for the treatment of atherosclerosis. In a collaboration between National Heart, Lung, and Blood Institute and the NCGC a high-throughput amenable screen was developed to identify potent and selective small molecule inhibitors of S-ASM. This enzymatic, fluorescent screen uses an ASM enzyme preparation derived from human placenta and was tested against the NIH Molecular Libraries Small Molecule Repository (MLSMR). NIH Chemical Genomics Center [NCGC] NIH Molecular Libraries Probe Centers Network [MLPCN] MLPCN Grant: MH093173-01 Assay Submitter (PI): Alan Remaley, National Heart, Lung, and Blood Institute and Wei Zhen, NIH Chemical Genomics Center
Two microliters of ASM enzyme (1:150 dilution from stock) are dispensed in 1536-well plate. 23 nL of compound and control are pinned into assay plate using the Kalypsys pintool. The plates are then incubated for 10 minutes at ambient room temperature. Then, 2 uL of the flurogenic substrate, HMU-PC0, (9 uM final) are added to the plate. An incubation for 60 minutes takes place at 37 masculineC. After that, 4 uL of stop solution is added to raise the pH to 10 to end the kinetic reaction. Plate is read on ViewLux, with detection set at Ex = 386 (10) nm and Em = 447 (10) nm.

Activity change, negative = inhibition, inactive:
N#C/C(C(=O)N1CCOCC1)=C1/SC(Cc2ccc(F)cc2)C(=O)N1c1ccccc1 (centres undefined) 0.557%
O=C(NCc1ccncc1)C1CCCN(S(=O)(=O)c2ccc(Br)cc2)C1 (centres undefined) 4.64%
Cc1cccc(C(=O)O)c1[N+](=O)[O-] -0.0655%
O=C(NCc1cccs1)C(=O)NCC1OCCCN1S(=O)(=O)c1ccc(F)cc1 (centres undefined) 3.48%
CC(C)[C@H](NC(=O)Nc1ccc(S(N)(=O)=O)cc1)C(=O)O 2.71%
O=C(NCC1CCCO1)C1CCN(C2CCN(C(=O)C3CCCCC3)CC2)CC1 (centres undefined) 1.41%
CCC(C)N1C(=O)S/C(=C/c2ccc(Sc3nc4ccccc4[nH]3)o2)C1=O (centres undefined) 1.34%
Cc1cccc(NC(=O)N(Cc2cc3cc(C)cc(C)c3[nH]c2=O)CC2COCCO2)c1 (centres undefined) -13.7%
COCCN1C(=O)C(=O)/C(=C(/O)c2ccc(S(=O)(=O)N3CCCCC3)cc2)C1c1ccc(OC)c(OC)c1 (centres undefined) -3.13%
O=C(COC(=O)c1ccc(F)c(S(=O)(=O)N2CCOCC2)c1)NCc1ccc2c(c1)OCO2 1.81%
Cc1oc(C)c(C(=O)NCCCC(=O)O)c1C(=O)NCCCC(=O)O 3.69%
N#C[C@]1(S(=O)(=O)c2ccccc2)C[C@@H]2ON=C(c3cccc(Br)c3)[C@@H]2C1 0.801%
C=CCC(Nc1ccccc1)c1cccc(OC)c1OC (centres undefined) 0.351%
NC(CSC12CC3CC(CC(C3)C1)C2)C(=O)O (centres undefined) 2.86%
COc1ccccc1C1CC(=O)n2c(nc(-c3ccccc3)c2-c2ccccc2)S1 (centres undefined) -2.94%
COc1ccc(CN(CC(=O)NC2CCCC2)C(=O)CCC(=O)Nc2cc(C)on2)cc1 7.46%
COc1cc(OC)cc(C(=O)Nc2nnc(SCC(=O)NCC3CCCO3)s2)c1 (centres undefined) -1.35%
O=C(Nc1cccc(S(=O)(=O)NC2=NCCC2)c1)C1CCCCC1 4.29%
Cn1cc(C2OC(=O)c3ccccc32)c2ccccc21 (centres undefined) 3.97%
O=C(O)CSCC(=O)Nc1ccc(C(F)(F)F)cc1 1.25%
Cc1cc(C)c(S(=O)(=O)c2cc(F)ccc2C)c(=O)[nH]1 -1.89%
Cc1cc(OCC(=O)N(C)c2c(N)n(Cc3ccccc3)c(=O)[nH]c2=O)c(C(C)C)cc1Cl 4.87%
O=C(Cn1cc(/C=N/NC(=O)c2cccc(C(F)(F)F)c2)c2ccccc21)Nc1ccc(F)cc1 2.03%
COc1ccc(Cl)cc1C=CC=NNC(=O)c1ccncc1 1.72%
COC(=O)C1=CN(c2ccc(F)c(F)c2)C=C(C(=O)OC)C1c1ccc([N+](=O)[O-])cc1 -6.6%
O=C1/C(=C/c2ccc(F)cc2)SC(=S)N1NS(=O)(=O)c1ccccc1 -3.4%
CC(=O)NNC(=O)c1csc(Cc2c(Cl)sc3ccc(Cl)cc23)n1 -1.54%
COC(=O)c1ccc(CN2CCCC(C(=O)Nc3cccc(-n4cnnn4)c3)C2)cc1 (centres undefined) 0.0712%
CSCCC(NS(=O)(=O)c1ccc2c(c1)oc(=O)n2C)C(=O)NC1CCCc2ccccc21 (centres undefined) 4.92%
FC(F)(F)c1ccc2c3n(nc2c1)CCN=C3c1ccc(Cl)cc1 -3.7%
Cn1c(=O)c2c(n(Cc3ccccc3)c1=O)NC(=O)C2CC(=O)N1CCc2ccccc2C1 (centres undefined) 11%
CCOC(=O)c1ccccc1NC(=S)N1CCC(C(N)=O)CC1 -1.43%
CC(=O)OCC(=O)C1(O)CCC2C3CC(C)C4=CC(=O)CCC4(C)C3C(O)CC21C (centres undefined) 3.04%
Cc1ccc(S(=O)(=O)c2c[nH]c3ccc(C)cc3c2=O)cc1 4.26%
CCc1ccc(NC(=O)C(=O)N/N=C(\C)CC(=O)NCCOC)cc1 2.25%
CC(C(=O)NC1CCCC1)N(c1ccc(Oc2ccccc2)cc1)S(C)(=O)=O (centres undefined) 4.2%
Cc1c(C(C)CCCO)oc(=O)c2c1Oc1c(C)c(C(C)C[C@@H](C)O)oc(=O)c1C2 (some centres undefined) 2.63%
O=C(CSc1nnnn1-c1ccc(O)cc1)c1ccc(F)cc1 0.0285%
O=C(OCc1cc(Cl)ccc1OC(F)F)c1cccnc1 2.08%
O=C(Nc1cccnc1Oc1ncnc2cc(Cl)ccc12)c1ccc(F)cc1 -1.19%
Cc1ccc2[nH]c(C)c(CCNC(=O)NC3CCCCC3)c2c1 11.4%
COc1cccc(NC(=O)N2CCC(NC(=O)C(Cc3cccc(C)c3)NC(C)=O)CC2)c1 (centres undefined) 3.08%
O=C(COc1ccc(F)cc1Br)NCC1COc2ccccc2O1 (centres undefined) 2.18%
CN(C(=O)c1cccc(NC(=O)Cc2ccc(NC(=O)C3CCN(C(=O)C4CCCCC4)CC3)cc2)c1)C1CCC1 -0.203%
CCn1c(O)c2ccc(C(=O)N=NC(=O)c3cccnc3)cc2c1O -1.65%
COc1cccc(NC(=O)CSc2nnc(Cc3ccc(OC)c(OC)c3)o2)c1 -3.18%
O=C(CCN1C(=O)[C@@H]2Cc3ccccc3CN2C1=O)NCc1ccccc1 2.58%
O=C(CCNC(=O)c1ccc([N+](=O)[O-])cc1)Nc1ccccc1N1CCOCC1 5.76%
CCN(C[C@H]1N[C@@](Cc2ccccc2)(C(=O)OC)[C@H]2C(=O)N(Cc3ccccc3)C(=O)[C@@H]12)C(=O)c1ccc(C)cc1 -2%
COc1ccc(C(C(=O)NC2CCCCC2)N(C(=O)Cc2c[nH]c3ccccc23)c2ccccc2)cc1OC (centres undefined) -5.66%
O=C(NC1CCCC1)C(c1ccccn1)N(C(=O)c1csnn1)C1CCCC1 (centres undefined) 1.68%
COC(=O)C1=C(C)N(C)C(C)=C(C(=O)OC)C1c1cccc(Br)c1 -20.8%
CC(C)(C)NC(=O)NC(=O)COC(=O)CCC1CCCCC1 -1.67%
COc1ccc(C(=O)NC(=S)N2CCNC(=O)C2CC(=O)OC(C)C)cc1 (centres undefined) 2.82%
O=C(CCN1C(=O)COc2ccccc21)NCCCN1CCN(c2ccc(F)cc2)CC1 2.7%
Cc1c(Cl)cccc1NC(=O)Nc1ccc(C(=O)N2CCCC2)cc1 -1.21%
CSc1nc(C)nc(C2CC2)c1C#N 3.92%
CCOC(=O)c1cc(-c2ccc(F)cc2)n(CC(=O)NCc2ccccn2)c1C -2.49%
CC(=O)N1CCc2ccc(N)cc21 3.14%
COC(=O)c1ccc(Nc2ncnc3sccc23)cc1 1.35%
COc1ccc([C@H]2CC(=O)C=C(c3ccc(OC(F)(F)F)cc3)C2)cc1OC -15.4%
CCN(CC)S(=O)(=O)c1ccc(N2CC(C(=O)NCc3cccnc3)CC2=O)cc1 (centres undefined) 2.74%
CN(C(=O)c1ccccc1)c1nccnc1C#N 7.06%
COc1cccc(-n2c(=S)sc3c(=O)n(-c4ccccc4C)c(SCC(=O)O)nc32)c1 6.43%
COc1ccc(N2C(=O)CCC(C(=O)N(C)C3CCCCC3)C2c2ccc(OC)c(OC)c2)cc1 (centres undefined) 2.46%
C=CCN1C(=O)c2ccc(C(=O)N3CCC(C(=O)OCC)CC3)cc2C1=O -2.79%
CSCCC(NC(N)=O)C(=O)N(C)CC(=O)Nc1ccc(C)cc1 (centres undefined) 2.8%
COC(=O)c1ccc(C2NC(=O)NC(C)=C2C(=O)N(C)C)cc1 (centres undefined) 3.7%
Cc1ccc2nc(SCC(=O)Nc3cccc4ccccc34)nc(=O)n2c1 -0.358%
CC(C)Cn1cnc2c1c(=O)n(CC(=O)NN)c(=O)n2Cc1ccccc1 -3.33%
CCc1noc(C)c1C(=O)N1CCCC(N2CCN(c3ccc(F)cc3)CC2)C1 (centres undefined) 0.409%
COc1ccc(CN2CCC(n3nccc3NC(=O)CCCc3ccccc3)CC2)cc1C -0.972%
COc1cc(/C=C/C(=O)N2c3ccccc3Sc3ccc(C(F)(F)F)cc32)cc(OC)c1OC -3.99%
Cc1ccsc1/C=N/NC(=O)Cc1cc(=O)[nH][nH]1 0.0426%
O=C(/C=C/c1cccc([N+](=O)[O-])c1)OCC(=O)N1CCOCC1 8.57%
Cc1ccc(-c2nc(C)sc2CC(=O)OCC(=O)Nc2c(F)cccc2F)cc1 4%
O=S(=O)(NCCCN1CCOCC1)c1ccc(F)c(Cl)c1 3.19%
COc1ccc(SCCN2CCN(CC(C)C)CCC2=O)cc1 -3.87%
Cc1cccc(-[n+]2c(-c3cccc(Br)c3)[nH]c3nc4ccccc4nc32)c1 53%
COc1cccc(N(C(=O)c2ccn[nH]2)C2(C(=O)Nc3c(C)cccc3C)CCCCC2)c1 0.42%
COc1ccccc1N1CCC(N2CCN(CC(C)(C)C)C(CCO)C2)CC1 (centres undefined) 3.32%
CC/C(Cc1ccccc1)=N/NC(=O)CCn1nnc2ccccc21 -1.28%
COc1ccccc1CCNS(=O)(=O)c1cc2c3c(c1)C(C)C(=O)N3CCC2 (centres undefined) 4.58%
CC1(C)CC(=O)C=C(c2cccc3c2Oc2ccccc2S3)C1 -13.8%
CCC(=O)Nc1ccc(C(=O)CSc2nnc(CNc3ccc(Cl)cc3)o2)cc1OC -3.49%
CCOC(=O)c1cc(S(=O)(=O)NCCc2ccc(OC)c(OC)c2)cn1C 0.167%
Cc1cccc(OCC(=O)OCC(=O)Nc2ccc(Cl)cn2)c1 -3.52%
O=C(c1ccc(F)cc1)N1CCC(C(=O)N2CCN(S(=O)(=O)c3ccccc3Br)CC2)CC1 2.48%
CCOc1ccc(NC(=O)CN(C)CC(=O)Nc2cccc(Cl)c2C)cc1OCC -1.93%
CCC1=NN(C(=O)Cc2ccc([N+](=O)[O-])cc2)C(O)(c2ccc(Br)cc2)C1 (centres undefined) -4.46%
Cc1cccc(NC(=O)Cn2cc(C(=O)c3ccco3)c3ccccc32)c1 -9.25%
CCOc1ccc(CCNC(=O)COC(=O)CCS(=O)(=O)c2ccc(C)cc2)cc1OCC 0.919%
O=C1N[C@H](Cc2c[nH]c3ccccc23)COC(=O)[C@H](Cc2ccc(F)cc2)C/C=C\C[C@H]1CC(=O)N(CCO)Cc1ccccc1 -17.8%
CN(C)CCCNC(=O)c1cc(C(=O)Cc2ccc(Cl)cc2)c[nH]1 -1.05%
COc1ccccc1C(=O)C(O)c1ccccc1OC (centres undefined) 2.43%
Nc1cccc2c1C(=O)N(Cc1nnc(-c3ccccc3Br)o1)C2=O 340%
Cc1cc(NC(=O)CSc2nc(=O)cc(N)n2-c2ccc(F)cc2)no1 3.93%
CCOC(=O)C1(Cc2cccc(OC)c2)CCN(Cc2csc(C(C)=O)c2)CC1 -0.0302%
COC(=O)[C@@H]1C[C@@]2(O)[C@H](O)[C@H](O)[C@H](O)C[C@H]2N1Cc1ccc(C)s1 2.02%

Source: PubChem BioAssay AID504937 (National Center for Advancing Translational Sciences (NCATS), 2011)
